Where “and” joins values, the source holds several entries; their conditions need not be identical. Equal values may be shown once. Results filed as inconclusive are left out. Calls of active or inactive are those of the source. Unless noted, calls follow the shape of the dose curve; as a rule, active = well fitted curve in the direction sought with a large enough effect in the repeat runs; inconclusive = weak or mixed curves; inactive = no such curve, though single readings can be large; an effect the other way counts as inactive or inconclusive.
tested on: not listed separately; assay: qHTS assay to identify small molecule antagonists of the constitutive androstane receptor (CAR) signaling pathway - cell viability counter screen (AID 1224837); settings: HepG2-CYP2B6-hCAR viability, CellTiter-Fluor, 23 h, co-treated with 50 nM CITCO; series mostly up to 92.4 µM; activity change, negative = cytotoxicity: at the top concentration; also: nearly all actives have a fitted effect of over 45% in size
Method in brief: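 Cytotoxicity counter-screen: CellTiter-Fluor fluorescence after 23 h compound exposure (15-point qHTS) in double-stable HepG2-CYP2B6-hCAR cells, with 50 nM CITCO added.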
% is scaled to controls: 0 for no effect and ±100 for the full control effect.

Compound | activity change, negative = cytotoxicity
N=C(N)c1ccc(OCCCOc2ccc(C(=N)N)cc2)cc1 | -23.3% [at 42.5 µM] (inactive)
CCC=O | 2.25% (inactive)
Nc1ccccc1S(=O)(=O)O | 0.435% (inactive)
Nc1nc2c(ncn2COC(CO)CO)c(=O)[nH]1 | 7.98% [at 42.5 µM] (inactive)
C[C@H]1C[C@@H](O)CC(C)(C)C1 | -1.41% (inactive)
CC/C=C\CCOC(C)=O | -3.99% (inactive)

biological target: Nuclear receptor subfamily 1 group I member 3 (Homo sapiens) (UniProt Q14994); assay: qHTS assay to identify small molecule antagonists of the constitutive androstane receptor (CAR) signaling pathway (AID 1224838); settings: HepG2-CYP2B6-hCAR luciferase, CITCO-stimulated, 24 h; series mostly up to 92.4 µM; activity, negative = inhibition: at the top concentration;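 also: HepG2 cells stably expressing hCAR with CYP2B6 luciferase reporter stimulated by CITCO; nearly all actives have a fitted effect of over 40% in size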
Method in brief: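 Antagonism measured as luciferase signal (ONE-Glo, 30 min, room temperature) in CAR-stimulated cells: HepG2-CYP2B6-hCAR double-stable line exposed 24 hr at 37 C to compound in a 15-point series plus 50 nM CITCO.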

Chain of Nuclear receptor subfamily 1 group I member 3 (Homo sapiens) (Q14994 whole entry, looked up): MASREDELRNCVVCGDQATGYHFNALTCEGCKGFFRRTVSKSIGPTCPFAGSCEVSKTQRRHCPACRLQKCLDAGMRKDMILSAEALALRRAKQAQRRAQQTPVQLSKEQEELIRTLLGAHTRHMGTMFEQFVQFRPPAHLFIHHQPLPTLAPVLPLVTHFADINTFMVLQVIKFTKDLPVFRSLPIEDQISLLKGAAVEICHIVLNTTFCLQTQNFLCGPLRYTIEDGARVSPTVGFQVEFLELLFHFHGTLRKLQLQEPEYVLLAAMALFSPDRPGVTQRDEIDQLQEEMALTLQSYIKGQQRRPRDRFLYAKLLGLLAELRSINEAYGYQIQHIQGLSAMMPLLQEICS

Compound | activity, negative = inhibition
CC(=O)Nc1ccc(S(N)(=O)=O)cc1 | -1.26% (inactive)
CCCCCCCCS(=O)(=O)Cl | 3.87% (inactive)
C=C[Si](OC(=C)C)(OC(=C)C)OC(=C)C | 13.3% (inactive)
CC(=O)CC(C)C | -5.24% (inactive)
COc1ccc(CCN(C)CCCC(C#N)(c2cc(OC)c(OC)c(OC)c2)C(C)C)cc1OC (centres undefined) | 15.1% [at 42.5 µM] (inactive)
Cc1cnc(NS(=O)(=O)c2ccc(N)cc2)nc1 | -14.8% [at 42.5 µM] (inactive)
CN(C)CCCSc1ccccc1NC(=O)/C=C/c1ccccc1 | 28.4% [at 42.5 µM] (inactive)
CCN(CC)CCOCCOC(=O)C1(c2ccccc2)CCCC1 | 10.6% [at 42.5 µM] (inactive)

biological target: Nuclear receptor subfamily 1 group I member 3 (Homo sapiens) (UniProt Q14994); assay: qHTS assay to identify small molecule agonists of the constitutive androstane receptor (CAR) signaling pathway (AID 1224839); settings: HepG2 hCAR CYP2B6-luciferase, agonist mode, 24 h; series mostly up to 92.4 µM; activation: at the top concentration; also: nearly all actives have a fitted effect of over 15% in size; also: potency is read from the fitted curve at half-maximal effect;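 as to activation: HepG2 cells stably carrying human CAR and a CYP2B6 luciferase reporter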
Method in brief: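 Luminescence read-out (ONE-Glo, 30 min, room temperature) from double-stable HepG2-CYP2B6-hCAR cells exposed 24 h to 15-point compound series in presence of 0.75 uM PK11195 final.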

Compound | activation | Potency
O=C(O)CNC(=O)c1ccc([N+](=O)[O-])cc1 | 1.28% (inactive) | –
Cn1cc(S(C)=O)c(=O)c2ccc(F)cc21 (centres undefined) | 0.0798% [at 42.5 µM] (inactive) | –
C=CCOCC(CC)(CO)COCC=C | 2.14% (inactive) | –
CC(=O)Nc1ccc(S(N)(=O)=O)cc1 | -2.68% (inactive) | –
CCCCCCCCS(=O)(=O)Cl | -0.343% (inactive) | –
C=C[Si](OC(=C)C)(OC(=C)C)OC(=C)C | 9.95% (inactive) | –
CC/C=C\CC/C=C/CO | 0.855% (inactive) | –
CN1CCCC1 | -4.86% (inactive) | –
O=c1cc(CO)occ1O | 3.79% [at 42.5 µM] (inactive) | –
CC(=O)CC(C)C | 0.346% (inactive) | –
CO[Si](CCCOCC1CO1)(OC)OC (centres undefined) | – | inactive
N=C(N)c1ccccc1 | -3.5% (inactive) | –
O=c1cc(-c2ccccc2)oc2ccccc12 | – | 27.3 µM (active) and 21.6 µM (active)
COc1ccc2c(c1)CCCC2=O | 6.91% [at 42.5 µM] (inactive) | –
NC(=O)c1cn(Cc2c(F)cccc2F)nn1 | 0.0167% [at 42.5 µM] (inactive) | –
NC(CSCC(=O)O)C(=O)O (centres undefined) | -3.07% [at 42.5 µM] (inactive) | –
COc1ccc(CCN(C)CCCC(C#N)(c2cc(OC)c(OC)c(OC)c2)C(C)C)cc1OC (centres undefined) | -2.51% [at 42.5 µM] (inactive) | –
Cc1cnc(NS(=O)(=O)c2ccc(N)cc2)nc1 | -1.45% [at 42.5 µM] (inactive) | –
CC(=O)N(CC(O)CO)c1c(I)c(C(=O)NCCO)c(I)c(C(=O)NCC(O)CO)c1I (centres undefined) | 0.763% [at 42.5 µM] (inactive) | –
C/C=C(\C)C#N | 2.45% (inactive) | –
COC(=O)CCSCCC(=O)OC | 1.88% (inactive) | –
COc1ccccc1OCC(O)CN1CCN(CC(=O)Nc2c(C)cccc2C)CC1 (centres undefined) | -1.88% [at 42.5 µM] (inactive) | –
CN(C)CCCSc1ccccc1NC(=O)/C=C/c1ccccc1 | 1.52% [at 42.5 µM] (inactive) | –
N=C(N)c1ccc(OCCCOc2ccc(C(=N)N)cc2)cc1 | 3.18% [at 42.5 µM] (inactive) | –
CCC=O | -0.208% (inactive) | –
Nc1ccccc1S(=O)(=O)O | 0.0019% (inactive) | –
Nc1nc2c(ncn2COC(CO)CO)c(=O)[nH]1 | -0.122% [at 42.5 µM] (inactive) | –
CCN(CC)CCOCCOC(=O)C1(c2ccccc2)CCCC1 | 0.998% [at 42.5 µM] (inactive) | –
C[C@H]1C[C@@H](O)CC(C)(C)C1 | 3.3% (inactive) | –
CC/C=C\CCOC(C)=O | 1.41% (inactive) | –

tested on: not listed separately; assay: qHTS assay to identify small molecule antagonists of the estrogen related receptor signaling pathway with the pleiotropic PPARgamma coactivator (PGC) from Tox21 10K library - cell viability counter screen (AID 1224840; active = well fitted cell-killing curve with a large enough effect in the repeat runs, not every such curve was filed as active; also: nearly all actives have a fitted effect of over 40% in size); settings: PGC/ERR reporter cells viability, CellTiter-Fluor, 17.5 h; series mostly up to 92.4 µM; viability change, negative = cytotoxic: at the top concentration
Method in brief: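 Counter-screen for cytotoxicity: after 17.5 h compound exposure at 37 C, CellTiter-Fluor reagent added to PGC/ERR cells for 30 min and fluorescence read. Cells were seeded at 2,000 per well 6 h before dosing.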

Compound | viability change, negative = cytotoxic | Potency
O=C(O)CNC(=O)c1ccc([N+](=O)[O-])cc1 | 0.786% (inactive) | –
Cn1cc(S(C)=O)c(=O)c2ccc(F)cc21 (centres undefined) | -5.11% [at 42.5 µM] (inactive) | –
C=CCOCC(CC)(CO)COCC=C | 7.04% (inactive) | –
CC(=O)Nc1ccc(S(N)(=O)=O)cc1 | 2.71% (inactive) | –
C=C1CC[C@H]2C[C@@H]1C2(C)C | 8.14% (inactive) | –
CCCCCCCCS(=O)(=O)Cl | -1.02% (inactive) | –
C=C[Si](OC(=C)C)(OC(=C)C)OC(=C)C | 10.8% (inactive) | –
O=C1NC(=O)[C@@]2(CCOc3ccc(F)cc32)N1 | -0.592% [at 42.5 µM] (inactive) | –
CC/C=C\CC/C=C/CO | -0.291% (inactive) | –
CN1CCCC1 | 2.42% (inactive) | –
O=c1cc(CO)occ1O | 7.71% [at 42.5 µM] (inactive) | –
CC(=O)CC(C)C | 8.11% (inactive) | –
CO[Si](CCCOCC1CO1)(OC)OC (centres undefined) | – | inactive
CCN(CC)CCNC(=O)c1cc(S(C)(=O)=O)ccc1OC | 1.8% [at 42.5 µM] (inactive) | –
N=C(N)c1ccccc1 | 6.32% (inactive) | –
O=c1cc(-c2ccccc2)oc2ccccc12 | – | inactive
COc1ccc2c(c1)CCCC2=O | 22.1% [at 42.5 µM] (inactive) | –
NC(=O)c1cn(Cc2c(F)cccc2F)nn1 | 18.8% [at 42.5 µM] (inactive) | –

Compound | viability change, negative = cytotoxic | Potency
NC(CSCC(=O)O)C(=O)O (centres undefined) | 0.937% [at 42.5 µM] (inactive) | –
O=C1CCCCCCCCCCCN1 | – | inactive
COc1ccc(CCN(C)CCCC(C#N)(c2cc(OC)c(OC)c(OC)c2)C(C)C)cc1OC (centres undefined) | -22.2% [at 42.5 µM] (inactive) | –
Cc1cnc(NS(=O)(=O)c2ccc(N)cc2)nc1 | 14.5% [at 42.5 µM] (inactive) | –
CC(=O)N(CC(O)CO)c1c(I)c(C(=O)NCCO)c(I)c(C(=O)NCC(O)CO)c1I (centres undefined) | -8.09% [at 42.5 µM] (inactive) | –
C/C=C(\C)C#N | 0.259% (inactive) | –
COC(=O)CCSCCC(=O)OC | 0.125% (inactive) | –
COc1ccccc1OCC(O)CN1CCN(CC(=O)Nc2c(C)cccc2C)CC1 (centres undefined) | -3.54% [at 42.5 µM] (inactive) | –
CN(C)CCCSc1ccccc1NC(=O)/C=C/c1ccccc1 | -4.86% [at 42.5 µM] (inactive) | –
CC(=O)OCC(=O)[C@@]1(O)CC[C@H]2[C@@H]3CCC4=CC(=O)CC[C@]4(C)[C@H]3C(=O)C[C@@]21C | 15.7% [at 42.5 µM] (inactive) | –
N=C(N)c1ccc(OCCCOc2ccc(C(=N)N)cc2)cc1 | -7.16% [at 42.5 µM] (inactive) | –
CCC=O | -0.564% (inactive) | –
Nc1ccccc1S(=O)(=O)O | 7.48% (inactive) | –
Nc1nc2c(ncn2COC(CO)CO)c(=O)[nH]1 | -0.478% [at 42.5 µM] (inactive) | –
CCN(CC)CCOCCOC(=O)C1(c2ccccc2)CCCC1 | -20.6% [at 42.5 µM] (inactive) | –
C[C@H]1C[C@@H](O)CC(C)(C)C1 | -1.14% (inactive) | –
CC/C=C\CCOC(C)=O | 4.49% (inactive) | –

From PubChem BioAssay (Tox21)
